Reference: PubChem BioAssay AID606 (Columbia University Molecular Screening Center, 2007)
The whole screen tested about 52,000 compounds, of which fewer than 10 were called active.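 The calls were made as follows: active = IC50 under 40 µM in the dose-response test; inactive = IC50 of 40 µM or more, or never dose-tested.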 These entries were drawn from the full list.

What follows are molecules tested against Tyrosine-protein phosphatase non-receptor type 22 (Homo sapiens) (UniProt Q9Y2R2) (assay: inhibition of human PTPN22 tyrosine phosphatase – biochemical, DiFMUP fluorescence, recombinant catalytic domain, 10 µM, primary screen (AID 606)). Conditions: recombinant LYP catalytic domain, at 10 µM, active compounds read high.
Sequence of Tyrosine-protein phosphatase non-receptor type 22 (Homo sapiens) (Q9Y2R2 whole entry, looked up, the tested form may be a part): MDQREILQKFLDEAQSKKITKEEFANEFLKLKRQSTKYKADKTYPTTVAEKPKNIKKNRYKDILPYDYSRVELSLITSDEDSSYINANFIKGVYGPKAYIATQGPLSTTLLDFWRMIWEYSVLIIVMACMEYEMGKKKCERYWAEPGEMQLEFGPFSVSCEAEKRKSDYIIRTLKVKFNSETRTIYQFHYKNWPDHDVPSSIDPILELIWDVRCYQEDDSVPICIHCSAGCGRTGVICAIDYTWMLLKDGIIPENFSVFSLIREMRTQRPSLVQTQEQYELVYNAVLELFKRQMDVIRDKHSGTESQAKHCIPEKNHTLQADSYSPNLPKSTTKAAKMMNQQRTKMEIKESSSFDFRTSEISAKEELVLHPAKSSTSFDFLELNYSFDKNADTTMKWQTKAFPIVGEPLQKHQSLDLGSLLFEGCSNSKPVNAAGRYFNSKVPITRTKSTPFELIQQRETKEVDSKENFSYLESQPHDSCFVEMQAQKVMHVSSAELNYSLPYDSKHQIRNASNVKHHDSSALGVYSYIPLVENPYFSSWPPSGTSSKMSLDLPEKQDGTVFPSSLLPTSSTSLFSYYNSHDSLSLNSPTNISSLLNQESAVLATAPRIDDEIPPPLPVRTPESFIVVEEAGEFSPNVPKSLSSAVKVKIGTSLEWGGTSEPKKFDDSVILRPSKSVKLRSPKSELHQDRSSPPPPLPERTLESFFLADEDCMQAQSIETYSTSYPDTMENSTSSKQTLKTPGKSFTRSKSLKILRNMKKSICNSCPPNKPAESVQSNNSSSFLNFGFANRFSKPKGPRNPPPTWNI

inhibition, inactive:
COCC(C)n1c(C)cc(C(=O)COC(=O)c2ccc3ncsc3c2)c1C (centres undefined) -12.6%, CCCn1cnc2cc(NCc3ccccn3)ccc21 6.61%, NC(=O)c1ccccc1NC(=O)CCCN1C(=O)CCC1=O 14.4%, CCN(CC)c1ccc(C(=O)OCC(=O)N2CCN(c3ccccc3)CC2)cc1 0.55%, COc1ccc(N(CC(=O)Nc2ccc(OC)c(Cl)c2)S(=O)(=O)c2c(C)noc2C)cc1 6.18%, CCOC(=O)C1CCN(C(=O)COc2ccc(N(C)S(=O)(=O)c3cccs3)cc2)CC1 4.68%, CC1(C)Cc2c(C#N)c(NCCCO)nc(-c3ccccc3)c2CO1 -2.42%, CSc1nc(-c2ccco2)nn1S(=O)(=O)c1ccccc1 -1.38%, CCN(CC)Cc1cc2ccccc2c2c1COC2 0.09%, c1ccc(CCNc2ncnc3c2nnn3Cc2ccccc2)cc1 -4.3%, COc1cccc(OC)c1OCC(O)CN1CCN(c2ccccc2)CC1 (centres undefined) 2.34%, CC#CCCCC(=O)Nc1cc(OC)nc(OC)n1 3%, CN1C(=O)C(C(=O)NC(C)(C)C)C2c3ccccc3OC13CCCCC23 (centres undefined) -15%, CC(C)N(Cc1nc(-c2ccccc2)no1)S(=O)(=O)c1ccccc1 1.55%, COc1cccc(NC(=O)c2ccc(CN3CCOCC3)cc2)c1 8.87%, Cc1nc2nc(-c3cccnc3)nn2c(C)c1Cl 14.4%, CCc1cc(C(=O)Nc2ccccc2)cs1 0.95%, CC(C)n1c(C(O)c2ccc3c(c2)OCO3)nc2ccccc21 (centres undefined) 5.85%, COc1cccc2cc(-c3cn4cccc(C)c4n3)c(=O)oc12 -3.29%, CCCn1c(CN2CCCCC2CC)nc2c1c(=O)n(C)c(=O)n2C (centres undefined) -4.26%, CC(=O)NC(CCS(C)(=O)=O)C(=O)Nc1ccccc1Cl (centres undefined) 1.63%, CS(=O)(=O)N(CC(=O)Nc1ccc2c(c1)OCCO2)c1ccc2c(c1)OCO2 23.4%, COc1ccc(N2CCN(C(=O)C(Cc3ccccc3)n3cccc3)CC2)cc1 (centres undefined) -12.6%, CCN(CC)C(c1ccc(F)cc1)c1nnnn1C1CCCCC1 (centres undefined) 3.34%, NC(=O)NC(=O)COC(=O)CCCc1c[nH]c2ccccc12 1.43%, Cc1noc(NS(=O)(=O)c2ccc(NC(=O)CSc3ncccn3)cc2)c1C 11.6%, COc1ccc(C(CNC(=O)c2cc(C)oc2C)N2CCOCC2)cc1 (centres undefined) 10.4%, CC(C)(C)NC(=O)CN(C(=O)c1ccc(CN2CCOCC2)o1)c1ccc2c(c1)OCCO2 -2.48%, N#CCCN(C(=O)c1ccco1)c1ccccc1 9.22%, Cc1ccc(NC(=O)c2ccc(S(=O)(=O)NCC3CCCO3)cc2)cc1 (centres undefined) 15.7%, O=C(CN1CCN(S(=O)(=O)c2ccc(Br)cc2)CC1)Nc1ccc2c(c1)OCO2 14.6%, O=C(NCC1CCCO1)[C@@H]1CSC2c3ccccc3C(=O)N21 (some centres undefined) -1.83%, O=C(CSc1nnc(-c2ccccn2)n1Cc1ccco1)c1ccc(-c2ccccc2)cc1 -10.3%, O=C(CCc1ccccc1)Nc1nnc(-c2cccs2)o1 -13%, COc1ccc(C(=O)N2CC(=O)N(CCc3ccccc3)C(=O)C2)cc1OC 9.04%, O=C(C1CCN(S(=O)(=O)N2CCOCC2)CC1)N1CCOCC1 2.43%, CC1CN(Cc2nc3c(c(=O)n(C)c(=O)n3C)n2CC(=O)c2ccccc2)CC(C)O1 (centres undefined) -0.17%, COc1ccc(-n2c(=O)[nH]cc(C(=O)N3CCCc4ccccc43)c2=O)cc1 2.14%, O=C(NCc1ccco1)C1CCN(S(=O)(=O)c2cccc3cccnc23)CC1 4.72%, CCCCn1c2c(c(=O)n(C)c1=O)C(c1ccc(OC)cc1)N1CCCCCC1=N2 (centres undefined) -3.4%, Cc1ccc(S(=O)(=O)NCCC(=O)NCc2ccccc2)cc1 7.96%, CC1CCc2sc3nc(NCc4ccco4)n4ncnc4c3c2C1 (centres undefined) 2.11%, C=CCn1c(NCCO)nc2sc3c(c2c1=O)CCC3 11.6%, OCCn1nc2c3ccccc3nc-2n(-c2ccccc2)c1=S 3.81%, O=C(Nc1c(C(=O)N2CCOCC2)cnn1-c1ccccc1)c1ccccc1 1.38%, COc1ccc2c(c1)C1(Nc3ccccc3-c3nc4ccccc4n31)C(=O)N2C (centres undefined) 7.56%, C1CCc2c(nnc3c2-c2nonc2CC3)C1 11.1%, CSc1nc2c(c(=O)n1Cc1ccccc1)SC(C)C2 (centres undefined) 0.73%, Cn1c(SCC(=O)N2CCCCC2)nnc1-c1ccc(S(=O)(=O)N2CCOCC2)cc1 13.4%, CC(C)(C)NC(=O)C(OC(=O)Cn1nnc(-c2ccc(F)cc2)n1)c1ccncc1 (centres undefined) 1.61%, O=C(c1cc2ccccn2n1)N1CCN(c2ccccn2)CC1 7.66%, CN1C(=O)C(O)(CC(=O)c2ccccn2)c2cc(Br)ccc21 (centres undefined) 4.59%, COc1cc2ccccc2cc1C(=O)Nc1ccccc1N1CCN(S(C)(=O)=O)CC1 6.41%, CC(=O)c1c(N2CCN(c3ccccc3)CC2)nc(=S)n(-c2ccccc2)c1C 3.4%, Cn1c(CCNC(=O)c2cccs2)nnc1SCC(=O)N1CCN(c2ccccc2)CC1 6.14%, CCN1C(=O)C(O)(CC(=O)c2cc(C)ccc2C)c2ccccc21 (centres undefined) 11.7%, CCOC(=O)c1cc2n(n1)C(C(F)(F)C(F)(F)F)CC(C)N2 (centres undefined) 15.7%, O=C(C1CCN(c2nnc(-n3cccc3)s2)CC1)N1CCN(c2cccc(C(F)(F)F)c2)CC1 -2.18%, NC(=O)CN(c1ccc(Cl)cc1)S(=O)(=O)c1ccccc1 -12.5%, COc1ccc(N(CC(=O)N2CCc3ccccc3C2)S(=O)(=O)c2c(C)nn(C)c2C)cc1 -0.55%, O=C(NCc1ccccc1)c1ccc(COCC(F)(F)F)o1 11.7%, CCN1C(=Nc2ccc(Cl)cc2)SC/C1=C\C(=O)OC 6.44%, COc1ccc(C2CC(c3cccc(C)c3)n3ncnc3N2)cc1 (centres undefined) 16.6%, CC1CCC(NC(=O)CN2C(=O)C3CCCN3c3ncc(Cl)cc32)CC1 (centres undefined) -36.6%, Cc1cc(N2CCN(C(c3ccccc3)c3ccc(Cl)cc3)CC2)n2ncnc2n1 (centres undefined) 3.46%, O=C(Nc1ccccn1)C1CCN(S(=O)(=O)c2cccs2)CC1 4.65%, COc1ccc(CCNC(=O)CC2Oc3ccc(Cl)cc3NC2=O)cc1OC (centres undefined) -7.5%, CC(=O)Nc1ccc(C(=O)OCCC(C)C)cc1 -3.58%, Cc1nc2ccc(S(=O)(=O)NCC(=O)N(C)Cc3ccco3)cc2s1 4.87%, CNC(=O)c1ccccc1NC(=O)c1cccc(S(=O)(=O)N2CCC(C)CC2)c1 -7.79%, CCc1ccc2c(COn3nnc4ccc(S(=O)(=O)N(C)C)cc43)cc(=O)oc2c1 -1.03%, CCCSCCCNC(=O)CC1Oc2ccccc2NC1=O (centres undefined) 2.3%, Cc1cccc(Nc2ncnc3nc[nH]c23)c1 -1.47%, CCOCCCNCc1ccc(OC)c(OC)c1 6.63%, CCOC(=O)C1CCN(C(=O)CN(c2cccc(OC)c2)S(=O)(=O)c2ccccc2)CC1 -2.95%, COc1ccccc1OCCC(=O)OCCN1C(=O)c2ccccc2C1=O -6.96%, O=C(Cn1cnc2ccccc2c1=O)N1CCN(Cc2ccccc2)CC1 15.4%, CC(C)(C)c1ccc(S(=O)(=O)N2CCCCC2C(=O)NCc2ccccn2)cc1 (centres undefined) 11%, CCOc1ccc(NC(=O)CSc2nnc(-c3ccccn3)n2N)cc1 6.01%, Cc1c(NC(=O)C2CCCN(S(=O)(=O)c3cnc[nH]3)C2)c(=O)n(-c2ccccc2)n1C (centres undefined) 8.93%, COc1ccc2c(C)cc(SCC(=O)N3CCOCC3)nc2c1 8.83%, Cc1cc(=O)[nH]c(SCC(=O)c2ccc(C(C)C)cc2)n1 10.2%, COC(=O)C1=C(C)n2nnnc2NC1c1cc2ccccc2o1 (centres undefined) 12.9%, COc1cccc(NC(=O)CN(c2cccc(F)c2)S(C)(=O)=O)c1 -7.34%, Cc1cc(C)c(S(=O)(=O)N(C)Cc2cnn(C)c2)c(C)c1 7.74%, Cc1ccc(-c2cc(C(=O)NCc3ccccn3)no2)cc1 6.16%, CC1(C)Cc2ccccc2-c2nnc(-c3ccc(O)cc3)n21 5.6%, COc1ccc(C(=O)N2CCN(c3ccc(C)cc3)CC2)cc1OC -3.18%, CCNC(=O)CC1C(=O)N(c2ccccc2)C(=O)N1CCC(C)C (centres undefined) 5.24%, COc1ccccc1-n1c(CNC(=O)c2ccco2)nnc1SCC(=O)Nc1nccs1 3.45%, CCOC(=O)Cn1c(=N)n(Cc2ccccc2)c2ccccc21 -0.97%, Cn1c(CN2CCOCC2)nc2cc(NC(=O)c3ccccc3Cl)ccc21 10.7%, Cc1cc(C)n2nc(C(=O)Nc3ccccc3N3CCOCC3)nc2n1 15.1%, CCCn1c(N)c(C(=O)CN2CCN(S(=O)(=O)c3cccs3)CC2)c(=O)[nH]c1=O -0.47%, CCCN(c1ccc(OCC)cc1)c1ncnc2nc[nH]c12 16.1%, CC1(C)Cc2c(sc(NC(=O)c3ccco3)c2C#N)CO1 4.29%, CC(=O)c1ccc(OCCCC(=O)n2nnc3ccccc32)cc1 14.1%, Cc1cc(C(F)(F)F)nc(SCC(=O)Nc2ccccc2)n1 0.2%, C=CCSc1nc(C)c(CC(=O)OCCCC)c(=O)[nH]1 2.59%, CCOC(=O)c1oc2c(CN3CCCCC3C)c(O)ccc2c(=O)c1-c1ccc(OC)c(OC)c1 (centres undefined) 15.8%, CC(=O)NC(c1ccccc1)c1nc2ccccc2[nH]1 (centres undefined) -1.04%, CCCn1c(NCc2ccco2)nc2ccccc21 11.7%, COc1ccc(CCNc2cc(=O)[nH]c(N)n2)cc1 16.4%, COC(=O)c1ccc(CSc2nc3scc(-c4cccs4)c3c(=O)[nH]2)o1 3.74%, COc1ccc(NC2CCN(C3CC(=O)N(c4ccc(F)c(Cl)c4)C3=O)CC2)cc1 (centres undefined) 4.79%, COc1ccc(CC(=O)N2CCN=C2SC)cc1 7.94%, O=S(=O)(Nc1ccc2c(c1)oc1ccccc12)N1CCCC1 -2.32%, Cc1ccc(S(=O)(=O)/N=C(/Nc2nc(C)cc(C)n2)N2CCOCC2)cc1 2.14%, Cc1nnc(NCc2ccco2)c2ccccc12 5.7%
